In experiment [1] the target is Rap guanine nucleotide exchange factor 3 (Homo sapiens) (UniProt O95398). As to the kind of experiment: Confirmatory qHTS for antagonist of cAMP-regulated guanine nucleotide exchange factor 3 (EPAC1) (AID 1645880).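 For activity, negative = inhibition: plate controls were DMSO only for no effect and full effect of the ATA control for full effect.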 Note: nearly all actives have a fitted effect of over 55% in size. Note: potency is the fitted concentration of half-maximal effect. The following applies: EPAC1 Rap1B-BODIPY-GDP exchange, fluorescence; activity, negative = inhibition: at 115 µM (top of the series). The procedure, abridged: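 Released BODIPY-GDP fluoresces less than Rap1-bound BODIPY-GDP; the signal is followed at 480/540 nm at 5-min intervals over 30 min, after 5 min at room temperature. Reactions contain 100 nM EPAC1, 250 nM RAP1B-BODIPY-GDP and 50 uM GDP; results are normalized to ATA and DMSO.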
Sequence of Rap guanine nucleotide exchange factor 3 (Homo sapiens) (O95398 whole entry, looked up): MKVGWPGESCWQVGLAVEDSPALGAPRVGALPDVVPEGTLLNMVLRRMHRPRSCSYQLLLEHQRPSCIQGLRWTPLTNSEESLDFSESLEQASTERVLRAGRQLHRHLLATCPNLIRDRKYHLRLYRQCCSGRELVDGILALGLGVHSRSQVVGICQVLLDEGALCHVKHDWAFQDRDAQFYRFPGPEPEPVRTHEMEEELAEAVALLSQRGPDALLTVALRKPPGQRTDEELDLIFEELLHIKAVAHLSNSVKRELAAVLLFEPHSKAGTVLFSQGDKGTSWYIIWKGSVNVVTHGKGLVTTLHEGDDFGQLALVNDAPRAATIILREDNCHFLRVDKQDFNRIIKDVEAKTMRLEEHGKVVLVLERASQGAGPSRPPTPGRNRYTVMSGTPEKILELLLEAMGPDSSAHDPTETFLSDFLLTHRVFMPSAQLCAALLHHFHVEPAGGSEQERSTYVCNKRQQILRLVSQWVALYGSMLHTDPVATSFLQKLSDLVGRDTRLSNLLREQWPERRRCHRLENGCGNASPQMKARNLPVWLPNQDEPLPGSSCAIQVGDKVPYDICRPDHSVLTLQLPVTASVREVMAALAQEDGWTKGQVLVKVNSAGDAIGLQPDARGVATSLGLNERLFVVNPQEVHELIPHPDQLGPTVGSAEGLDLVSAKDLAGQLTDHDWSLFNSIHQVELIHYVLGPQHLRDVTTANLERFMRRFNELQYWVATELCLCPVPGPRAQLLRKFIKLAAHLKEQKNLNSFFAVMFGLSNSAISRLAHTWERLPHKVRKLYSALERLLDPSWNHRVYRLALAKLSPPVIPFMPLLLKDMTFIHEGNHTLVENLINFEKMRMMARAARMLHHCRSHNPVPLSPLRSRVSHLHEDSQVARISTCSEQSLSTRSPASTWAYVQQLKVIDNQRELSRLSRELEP

Experiment [2] shares this target. Kind of experiment: Confirmatory qHTS for agonist of cAMP-regulated guanine nucleotide exchange factor 3 (EPAC1) (AID 1645881;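 note: EPAC1 catalysed release of BODIPY-GDP from Rap1B seen as fluorescence loss; 100% = effect of cAMP agonist control; nearly all actives have a fitted effect of over 75% in size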). (In general: qHTS replaces the single test concentration by a dilution series.)
The target of experiment [3] is Rap guanine nucleotide exchange factor 4 (Homo sapiens) (UniProt Q8WZA2). Kind of experiment: Confirmatory qHTS for agonist of cAMP-regulated guanine nucleotide exchange factor 4 (EPAC2) (AID 1645884).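 Note: nucleotide exchange releases bodipy-GDP from Rap1 and this lowers its fluorescence; % is set by controls: 0 for no effect and ±100 for the full control effect; nearly all actives have a fitted effect of over 65% in size.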
Sequence of Rap guanine nucleotide exchange factor 4 (Homo sapiens) (Q8WZA2 whole entry, looked up): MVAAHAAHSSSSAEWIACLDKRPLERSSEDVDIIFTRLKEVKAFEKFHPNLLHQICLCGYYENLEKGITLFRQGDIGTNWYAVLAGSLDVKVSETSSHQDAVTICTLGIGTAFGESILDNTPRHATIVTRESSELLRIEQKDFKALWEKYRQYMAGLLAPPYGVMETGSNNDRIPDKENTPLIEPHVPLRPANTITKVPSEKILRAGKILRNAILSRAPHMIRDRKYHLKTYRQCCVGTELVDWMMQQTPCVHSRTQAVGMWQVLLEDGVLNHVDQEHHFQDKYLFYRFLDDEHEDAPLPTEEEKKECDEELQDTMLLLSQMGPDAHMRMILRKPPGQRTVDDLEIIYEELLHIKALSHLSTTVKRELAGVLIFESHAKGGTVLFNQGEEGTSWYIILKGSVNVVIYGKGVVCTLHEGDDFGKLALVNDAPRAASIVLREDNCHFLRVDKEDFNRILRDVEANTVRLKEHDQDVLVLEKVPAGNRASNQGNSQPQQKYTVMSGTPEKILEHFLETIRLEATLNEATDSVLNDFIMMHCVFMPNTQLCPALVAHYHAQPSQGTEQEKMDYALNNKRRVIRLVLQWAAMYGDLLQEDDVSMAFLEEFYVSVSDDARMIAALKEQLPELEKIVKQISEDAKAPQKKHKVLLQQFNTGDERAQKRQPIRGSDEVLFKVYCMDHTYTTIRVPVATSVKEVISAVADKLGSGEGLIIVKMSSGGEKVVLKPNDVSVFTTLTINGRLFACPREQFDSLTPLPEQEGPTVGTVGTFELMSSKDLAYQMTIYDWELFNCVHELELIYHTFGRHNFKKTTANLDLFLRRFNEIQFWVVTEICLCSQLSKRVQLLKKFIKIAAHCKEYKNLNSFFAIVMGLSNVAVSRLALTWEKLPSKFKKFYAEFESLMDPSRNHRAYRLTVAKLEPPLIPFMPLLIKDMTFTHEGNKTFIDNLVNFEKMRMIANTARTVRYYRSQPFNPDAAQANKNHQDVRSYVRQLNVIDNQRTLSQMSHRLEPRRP
In experiment [4] the target is Rap guanine nucleotide exchange factor 3 (Homo sapiens) (UniProt O95398). As to the kind of experiment: Counterscreen qHTS for antagonist of cAMP-regulated guanine nucleotide exchange factor 3 (EPAC1) (AID 1645888). Note: % of control where 0% means no effect. An outline of the steps:
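Measured: fluorescence of BODIPY-GDP bound to Rap1B, which falls as exchange proceeds. Conditions include 50 uM competing GDP, 5 and 30 min reads, and a later cAMP challenge for antagonist detection.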
(A counterscreen serves to expose hits that act by an unwanted route or on another target.)

Experiment [5] addresses Cytochrome P450 3A4 (Homo sapiens) (UniProt P08684). Kind of experiment: qHTS Assay for Inhibitors and Substrates of Cytochrome P450 3A4 (AID 884). Note: potency is the fitted concentration of half-maximal effect; nearly all actives have a fitted effect of over 50% in size. The procedure, abridged:
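Luminescent readout of luciferin produced by CYP3A4 (20 nM) dealkylation of Luciferin-PPXE, 25 uM (its KM). NADPH-driven reaction ran 60 min at RT after 10 min compound preincubation; data scaled to 57 uM ketoconazole as 100% inhibition.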

For experiment [6] the target is unchanged. As to the kind of experiment: qHTS Assay for Activators of Cytochrome P450 3A4 (AID 885). Note: nearly all actives have a fitted effect of over 65% in size. An outline of the steps: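 CYP3A4 activity: Luciferin-PPXE O-dealkylation, 25uM substrate, 200mM KPO4, RT throughout. Read-out is luciferase luminescence; higher values reflect activation.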
Experiment [7] in a line: Confirmation and Secondary Assay for Modulators of Hemoglobin Beta Chain Splicing at IVS2 654 locus (AID 910).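 Note: per-well total GFP intensity by laser scanning cytometry after 2-day treatment; % of control where 0% means no effect.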 The procedure, abridged:
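HeLa cells stably carrying EGFP interrupted by mutant beta-globin IVS2-654 intron (CMV-driven) were treated with compound for 2 days at 37C; corrected splicing was scored as total peak GFP intensity per well (488 nm excitation, 500-520 nm emission).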

Experiment [8] can be described thus: Confirmation and Secondary Assay for Modulators of Hemoglobin Beta Chain Splicing at IVS2 705 locus (AID 930).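 Note: HeLa cells stably expressing the EGFP-705 splicing reporter; % of control where 0% means no effect.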 An outline of the steps: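 HeLa cells stably carrying EGFP interrupted by mutant beta-globin IVS2-705 intron (CMV-driven) were seeded at 500 cells/well, treated next day with compound for 2 days at 37C; corrected splicing restores EGFP, read as total peak GFP intensity per well.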

Experiment [9] addresses Rap guanine nucleotide exchange factor 4 (Homo sapiens) (UniProt Q8WZA2). Kind of experiment: Confirmatory qHTS for antagonist of cAMP-regulated guanine nucleotide exchange factor 4 (EPAC2) (AID 1645885). For activity change, negative = inhibition: % is set by controls: 0 for no effect and ±100 for the full control effect. Note: nearly all actives have a fitted effect of over 25% in size. Note: potency is the fitted concentration of half-maximal effect.

The results in this text go back to PubChem BioAssay (NCATS).

Molecules are shown by their SMILES. A number with no mark means an inactive call. Inconclusive results are not listed. The source made the active and inactive calls. Calls come from the whole dose curve; as a rule, active = well fitted curve in the direction sought with a large enough effect; inconclusive = small, poorly fitted or top-dose-only effect, or another doubt; inactive = no such curve, though single readings can be large; an effect the other way counts as inactive or inconclusive.

Sequence of Cytochrome P450 3A4 (Homo sapiens) (P08684 whole entry, looked up): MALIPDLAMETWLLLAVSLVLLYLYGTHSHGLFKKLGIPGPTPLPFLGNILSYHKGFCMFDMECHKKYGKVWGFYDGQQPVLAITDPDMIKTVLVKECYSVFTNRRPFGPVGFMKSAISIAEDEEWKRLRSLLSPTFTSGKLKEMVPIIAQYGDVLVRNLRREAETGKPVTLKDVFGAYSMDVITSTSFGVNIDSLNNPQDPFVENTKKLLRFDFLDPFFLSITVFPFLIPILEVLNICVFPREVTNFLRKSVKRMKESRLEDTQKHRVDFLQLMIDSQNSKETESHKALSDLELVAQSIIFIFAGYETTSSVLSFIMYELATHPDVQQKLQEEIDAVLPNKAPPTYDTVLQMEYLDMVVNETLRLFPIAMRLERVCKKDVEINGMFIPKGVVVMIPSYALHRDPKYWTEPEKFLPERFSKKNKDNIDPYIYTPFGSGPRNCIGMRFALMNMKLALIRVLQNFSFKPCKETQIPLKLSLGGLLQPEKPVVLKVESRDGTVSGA

Regarding `Cn1c(N)c(C(=O)COC(=O)C2(c3ccc(Cl)cc3)CCCC2)c(=O)n(C)c1=O`, the Potency entry in experiment [1], in [2], in experiment [3] and in experiment [4] was “inactive” each time.
In the case of `Cc1nc(-c2ccc(C(=O)Nc3cccc(Br)c3)cc2)cs1`, the Potency entry in [1], in [2], in experiment [3] and in [4] was “inactive” in each case.
Regarding `Cc1ccc(CC#N)c(-c2c(CC#N)ccc(C)c2C)c1C`, the Potency result in [1], in [2], in [3] and in experiment [4] was “inactive” each time.
Regarding `COc1ccc2cc(/C=C3\SC(=S)NC3=O)c(N3CCOCC3)nc2c1`, the Potency in [1] was 20 µM (active). Further, the Potency result in experiment [2] is “inactive”. For the same compound, the activation in experiment [3] was 0.207% [at 17.1 µM, percent relative to cAMP agonist control]. In addition, the activity change, negative = inhibition in experiment [4] is 3.21% [at 30.8 µM].
In the case of `Cc1ccc(S(=O)(=O)Nc2ccccc2C(=O)Nc2nc(-c3ccc(F)cc3)cs2)cc1`, the Potency in experiment [1] was 42.6 µM (active). Besides, the Potency entry in experiment [2], in [3] and in [4] was “inactive” in each case.
On to `O=C1/C(=C\c2ccc(Br)cc2)SC(=S)N1NS(=O)(=O)c1ccccc1`, for which, in experiment [1], the Potency is 11.2 µM (active). Also, the Potency entry in [2] was “inactive”. In addition, in [3], the activation is 10.7% [at 17.1 µM, percent relative to cAMP agonist control]. Further, in experiment [4], the activity change, negative = inhibition was 6.09% [at 30.8 µM].
As for `CSc1nc(C)cc(C)c1S(=O)(=O)c1ccccc1C`, the Potency result in [1] and in experiment [2] was “inactive” throughout. In addition, the activation in [3] is 8.78% [at 17.1 µM, percent relative to cAMP agonist control]. Further, the activity change, negative = inhibition in experiment [4] was -5.37% [at 30.8 µM].
As for `COc1cc(/C=C2\C(=N)N3N=C(S(C)(=O)=O)SC3=NC2=O)cc(OC)c1OCCOc1ccccc1C`, the Potency in [1] is 67.5 µM (active). The Potency result in experiment [2], in [3] and in experiment [4] was “inactive” each time.
As to `COc1ccc2c(=O)c(OC)c(-c3ccccc3)oc2c1`, the Potency in experiment [5] was 10 µM (active); in experiment [9], 13.9 µM (active). Further, the result in experiment [6] was inactive. Further, the Potency entry in [7], in experiment [8], in experiment [1], in experiment [2] and in experiment [3] was “inactive” in each case.
With `COc1cc(OC)c2c(-c3ccccc3)cc(=O)oc2c1C(CC(=O)N1CCOCC1)c1ccc2c(c1)OCO2` (stereo not drawn), the Potency entry in experiment [1] and in [2] was “inactive” each time. In experiment [3], the activation was 1.13% [at 17.1 µM, percent relative to cAMP agonist control]. Further, the activity change, negative = inhibition in experiment [4] is -9.45% [at 30.8 µM].
For the compound `O=C(CSc1nc2nn(-c3ccccc3)c(=O)c-2c2n1CCCCC2)c1ccc(O)c(O)c1`, the Potency in [1] was 2.39 µM (active). Besides, the Potency entry in experiment [2], in experiment [3] and in [4] was “inactive” in each case.
For the compound `C[C@@H]1CC=C[C@H]2[C@H]1C(=O)N(Cc1ccccc1)[C@H]2c1ccc(-c2ccoc2)cc1F`, the Potency result in experiment [1], in experiment [2], in experiment [3] and in [4] was “inactive” throughout.
In the case of `C#CCOc1nc(C)cc(C)c1S(=O)(=O)c1ccccc1C`, the Potency result in experiment [1] and in [2] was “inactive” throughout. Also, the activation in experiment [3] is -13.7% [at 17.1 µM, percent relative to cAMP agonist control]. In addition, in experiment [4], the activity change, negative = inhibition is -7.83% [at 30.8 µM].
`O=C1CC2(CCCCC2)Oc2ccc(F)cc21`: the Potency entry in experiment [1], in experiment [2], in [3] and in [4] was “inactive” throughout.
Take `COc1ccc(NC(=O)c2cc(-c3ccco3)nc3ccccc23)cc1S(=O)(=O)N1CCOCC1`: in experiment [1], the Potency is 9.53 µM (active). Also, the Potency result in [2], in [3] and in [4] was “inactive” in each case.
Consider `CCC(=O)N1CCc2cc(OC)c(OC)cc2C1COc1ccc(F)cc1` (stereo not drawn), for which the Potency entry in experiment [1] and in experiment [2] was “inactive” each time. Besides, in [3], the activation is 5.75% [at 17.1 µM, percent relative to cAMP agonist control]. In addition, the activity change, negative = inhibition in experiment [4] was -5.57% [at 30.8 µM].
As to `COc1ccc(C(=O)N/N=C/c2ccc3cccc(OCc4ccccc4)c3n2)cc1`, the Potency result in experiment [1], in [2], in experiment [3] and in experiment [4] was “inactive” throughout.
For `COc1ccccc1N(CC(=O)Nc1ccc(Br)cc1F)S(=O)(=O)c1cccs1`, the Potency result in [1], in [2], in experiment [3] and in experiment [4] was “inactive” in each case.
In the case of `O=C(Cc1c(Cl)cccc1Cl)Nc1ccc(S(=O)(=O)Nc2ncccn2)cc1`, the Potency entry in [1], in experiment [2], in [3] and in [4] was “inactive” throughout.
As for `COC(=O)c1c(-c2ccc(OC)cc2)sc2ccc(OC)cc12`, the Potency entry in experiment [1], in experiment [2], in [3] and in experiment [4] was “inactive” throughout.
In the case of `COc1cc(CN2C(=O)C(C)ON=C2c2cccs2)cc(OC)c1` (stereo not drawn), the Potency entry in experiment [1], in experiment [2], in [3] and in experiment [4] was “inactive” in each case.
On to `COc1cc2c(cc1OC)C1C(=O)c3ccc4c(c3OC1CO2)C=CC(C)(C)O4` (stereo not drawn), for which the result in experiment [6] was inactive. Moreover, the Potency result in [7], in experiment [8], in experiment [1], in experiment [2], in [3] and in experiment [9] was “inactive” each time.
Take `CC#C[C@@H](CC)c1ccc2ccn(C)c2c1`: the Potency result in experiment [1] and in experiment [2] was “inactive” in each case. Also, in experiment [3], the activation was 5.93% [at 17.1 µM, percent relative to cAMP agonist control]. In addition, the activity change, negative = inhibition in experiment [4] is -25.8% [at 30.8 µM].
`CCCCN(C(=O)c1ccc2c(c1)OCO2)c1ccccc1`: the Potency result in [1], in [2], in experiment [3] and in [4] was “inactive” throughout.
For `Cc1nc2cc(-c3ccsc3-n3c(C)ccc3C)[nH]n2c(=O)c1Cl`, in experiment [1], the Potency is 37.9 µM (active). Further, the Potency entry in experiment [2], in experiment [3] and in experiment [4] was “inactive” each time.
Turning to `O=C(Cn1cnc2c(nnn2Cc2ccccc2)c1=O)N1CCN(c2ccccc2)CC1`, the Potency result in [1], in experiment [2], in [3] and in experiment [4] was “inactive” throughout.
Turning to `CNC(=O)CSc1nc2ccccc2c(=O)n1-c1cc(OC)ccc1OC`, the Potency result in experiment [1] and in experiment [2] was “inactive” in each case. In [3], the activation is -3% [at 17.1 µM, percent relative to cAMP agonist control]. Also, the activity change, negative = inhibition in [4] was -17.1% [at 30.8 µM].
On to `CCOC(=O)C1CCCN(C(=O)c2cc(-c3ccco3)nc3ccccc23)C1` (stereo not drawn), for which, in [1], the Potency is 15.1 µM (active). The Potency entry in experiment [2], in experiment [3] and in experiment [4] was “inactive” each time.
For `O=C(c1ccco1)N1CCn2cccc2C1c1ccccc1` (stereo not drawn), the Potency entry in experiment [1], in experiment [2], in experiment [3] and in experiment [4] was “inactive” throughout.
`CC(Oc1ccc(Cl)cc1Cl)c1ccn[nH]1` (stereo not drawn): the Potency result in experiment [1], in experiment [2], in experiment [3] and in experiment [4] was “inactive” each time.
With `COC(=O)[C@@]1(C)CCC[C@@]2(C)c3ccc(O)c(C(C)C)c3CCC21` (stereo partly drawn), the Potency in experiment [5] was 31.6 µM (active). Besides, the outcome in [6] was inactive. For the same compound, the Potency result in [7], in experiment [8], in experiment [1], in experiment [2], in [3] and in experiment [9] was “inactive” each time.
On to `COc1ccc(Br)cc1CNc1ccc(O)cc1`, for which the Potency result in [1], in [2], in experiment [3] and in [4] was “inactive” in each case.
In the case of `O=C(Nc1cccc(Cl)c1N1CCOCC1)c1cccs1`, the Potency result in experiment [1], in [2], in experiment [3] and in experiment [4] was “inactive” each time.
For the compound `CCCCn1nnnc1C(c1ccccc1)N1CCN(c2ccc(F)cc2)CC1` (stereo not drawn), the Potency result in experiment [1], in experiment [2], in [3] and in experiment [4] was “inactive” each time.
Take `Cc1cnc(C(=O)OCC(=O)Nc2ccc(Oc3ccccc3)cc2)cn1`: the Potency entry in experiment [1], in [2], in experiment [3] and in experiment [4] was “inactive” each time.
For the compound `O=S(=O)(O)c1ccc2c(c1)C(C(Cl)(Cl)Cl)OC(C(Cl)(Cl)Cl)O2` (stereo not drawn), the Potency in [1] is 31.6 µM (active). Moreover, in experiment [2], the Potency entry was “inactive”. The activation in experiment [3] is 2.99% [at 17.1 µM, percent relative to cAMP agonist control]. Also, in experiment [4], the activity change, negative = inhibition was -10.8% [at 30.8 µM].
On to `COc1ccc(-c2nc(C)ncc2-c2ccc(Cl)cc2)c(O)c1`, for which the Potency result in experiment [1], in [2], in experiment [3] and in [4] was “inactive” each time.
In the case of `O=C(O)c1ccc(/C=N/Nc2cccc(C(F)(F)F)c2)cc1`, the Potency entry in experiment [1], in [2], in experiment [3] and in experiment [4] was “inactive” throughout.
